Measured potencies and affinities stand elsewhere.
Target: NAD-dependent protein deacylase sirtuin-5, mitochondrial (Homo sapiens) (UniProt Q9NXA8)
Test: blockers of sirtuin-5 peptide desuccinylation – biochemical, fluorescence imaging, cherry-pick, set 6, dose response (AID 720597);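 further: lower AMC signal can also come from blocking the trypsin step; 0% = median of neutral control wells and -100% = median of positive control wells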
Settings: Purified SirT5, succinyl-peptide-AMC/trypsin fluorescence; series mostly up to 15 µM; activity change, negative = inhibition: at the top concentration;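 active means fitted half-maximal dose no more than twice the top valid tested dose, for compounds that lower signal; inconclusive means fit invalid, or curve flat with activity between -70 and -30; inactive means potency past limit, curve flat within ±30, or signal increasing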

Sequence of NAD-dependent protein deacylase sirtuin-5, mitochondrial (Homo sapiens) (Q9NXA8 whole entry, looked up): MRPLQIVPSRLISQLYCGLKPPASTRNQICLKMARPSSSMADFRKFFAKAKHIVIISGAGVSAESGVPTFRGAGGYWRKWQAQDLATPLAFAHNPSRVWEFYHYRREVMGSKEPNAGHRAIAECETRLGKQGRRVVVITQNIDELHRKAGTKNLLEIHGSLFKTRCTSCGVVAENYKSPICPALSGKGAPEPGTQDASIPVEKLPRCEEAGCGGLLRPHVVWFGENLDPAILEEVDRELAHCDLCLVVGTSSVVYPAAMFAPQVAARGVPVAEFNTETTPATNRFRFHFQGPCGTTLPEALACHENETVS

Activity change, negative = inhibition, inactive:
COc1ccc(S(=O)(=O)Nc2ccc3c(c2)C(=O)N([C@@H](C)CO)C[C@@H](C)[C@@H](CN(C)Cc2ccc(C(F)(F)F)cc2)OCCCC[C@@H](C)O3)cc1 -5.76%
C[C@@H]1CN([C@H](C)CO)S(=O)(=O)c2ccc(C#Cc3cccc(F)c3)cc2O[C@@H]1CN(C)CC1CC1 -28.8%
C[C@@H]1CN([C@@H](C)CO)S(=O)(=O)c2ccc(C#Cc3ccccc3)cc2O[C@H]1CN(C)C(=O)C1CC1 5.11%
CC(C)CC#Cc1ccc2c(c1)O[C@@H](CN(C)C(=O)C1CCCCC1)[C@H](C)CN([C@H](C)CO)S2(=O)=O -7.58%
C[C@@H]1CN([C@H](C)CO)S(=O)(=O)c2ccc(C#Cc3ccc(F)cc3)cc2O[C@H]1CN(C)S(=O)(=O)c1ccc(F)cc1 -7.84%
Cc1ccc(S(=O)(=O)N(C)C[C@@H]2OCCCC[C@H](C)Oc3ccc(NS(=O)(=O)c4ccc(F)cc4)cc3C(=O)N([C@@H](C)CO)C[C@H]2C)cc1 18.7%
C[C@H]1CN([C@@H](C)CO)S(=O)(=O)c2ccc(C#CC3CC3)cc2O[C@@H]1CN(C)Cc1ccc(F)cc1 2.42%
COc1ccc(CN(C)C[C@H]2OCCCC[C@H](C)Oc3ccc(N(C)C)cc3C(=O)N([C@H](C)CO)C[C@H]2C)cc1 13.1%
C[C@@H]1CN([C@H](C)CO)S(=O)(=O)c2ccc(C#C[C@@H](C)O)cc2O[C@@H]1CN(C)Cc1ccc(-c2ccccc2)cc1 11.5%
CN(C)Cc1cn(CC[C@H]2CC[C@H](NS(=O)(=O)c3ccccc3)[C@H](CO)O2)nn1 0.244%

Reference: PubChem BioAssay AID720597 (Broad Institute, 2013)
